A number with no mark means an inactive call. Results filed as inconclusive are left out. A call without a number means that no potency is given here. Active and inactive are the calls of the source. Unless noted, the call rests on the fitted dose curve; in most records, active means well fitted curve in the direction sought with a large enough effect in the repeat runs; inconclusive means weak or mixed curves; inactive means no such curve, though single readings can be large; an effect the other way counts as inactive or inconclusive.
How the values were obtained:
[1] = A CellTox Green Cytotoxicity Assay to monitor cytotoxicity in HEK293 cells - 32 hour (AID 1224881); further: nearly all actives have a fitted effect of over 40% in size
Outline: (§1)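 Cytotoxicity was tracked continuously in HEK293 cells by a DNA-binding dye excluded from viable cells. Compounds were transferred in DMSO 5 h after seeding; fluorescence was recorded at intervals up to 40 h.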

[2] = A CellTox Green Cytotoxicity Assay to monitor cytotoxicity in HepG2 cells - 32 hour (AID 1224883); further: nearly all actives have a fitted effect of over 50% in size; further: potency means the concentration at half of the fitted maximal effect
Outline: (§2)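 Real-time, homogeneous cytotoxicity readout: dead-cell DNA staining by CellTox Green in HepG2 monolayers, fluorescence measured at timed intervals up to 40 h of continuous compound exposure.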

[3] = A CellTox Green Cytotoxicity Assay to monitor cytotoxicity in HEK293 cells - 8 hour (AID 1224884); further: nearly all actives have a fitted effect of over 35% in size
Outline: as §1

[4] = qHTS RealTime-Glo MT Cell Viability Assay in HepG2 cells - 16 hour (AID 1224885); further: nearly all actives have a fitted effect of over 50% in size
Outline: (§3)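 HepG2 cells (600/well) were dispensed with RealTime-Glo reagents, incubated 5 h at 37 °C, then treated with compounds in DMSO for up to 40 h. Nonlytic NanoLuc luminescence reflecting viable cells was read at each stated time point.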

[5] = qHTS RealTime-Glo MT Cell Viability Assay in HEK293 cells - 24 hour (AID 1224886); further: nearly all actives have a fitted effect of over 50% in size; further: potency means the concentration at half of the fitted maximal effect; on activity change, negative = cytotoxicity: top concentration of the series differs between compounds
Outline: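 HEK293 cells seeded with NanoLuc/prosubstrate reagent, rested 5 h at 37 C, then dosed and kept at 37 C up to 40 h. Nonlytic real-time luminescence from viable cells read at 0, 8, 16, 24, 32 and 40 h.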

[6] = qHTS RealTime-Glo MT Cell Viability Assay in HEK293 cells - 8 hour (AID 1224887); further: nearly all actives have a fitted effect of over 50% in size; further: potency means the concentration at half of the fitted maximal effect; on activity change, negative = cytotoxicity: top concentration of the series differs between compounds
Outline: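 Nonlytic bioluminescent viability monitoring. HEK293 at 600 cells/well with reagent; 5 h settle; compound transfer by pintool; plates held at 37 C and read at set time points.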

[7] = A CellTox Green Cytotoxicity Assay to monitor cytotoxicity in HEK293 cells - 16 hour (AID 1224888); further: nearly all actives have a fitted effect of over 35% in size
Outline: as §1

[8] = qHTS RealTime-Glo MT Cell Viability Assay in HepG2 cells - 0 hour (AID 1224889); further: nearly all actives have a fitted effect of over 50% in size
Outline: as §3

[9] = A CellTox Green Cytotoxicity Assay to monitor cytotoxicity in HepG2 cells - 8 hour (AID 1224890); further: nearly all actives have a fitted effect of over 45% in size
Outline: as §2

[10] = qHTS assay to identify small molecule antagonists of the estrogen receptor alpha (ER-alpha) signaling pathway using the BG1 cell line in the presence of 0.1 nM 17-beta-estradiol - cell viability counter screen (AID 1259241); further: nearly all actives have a fitted effect of over 40% in size
Outline: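 Cytotoxicity counter-screen: live-cell protease activity measured by fluorescence (30 min reagent step) in the same wells. Cells were VM7Luc4E2 with endogenous ER-alpha and ERE-driven luciferase, treated 22 hr at 37C alongside 0.1 nM 17beta-estradiol final.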

[11] = qHTS assay to identify small molecule antagonists of the androgen receptor (AR) signaling pathway using the MDA cell line in the presence of 0.5 nM R1881 - cell viability counter screen (AID 1259242); further: nearly all actives have a fitted effect of over 45% in size
Outline: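 Cytotoxicity toward MDA-kb2 cells is measured by CellTiter-Fluor live-cell protease fluorescence after 16 hr compound exposure at 37C in the presence of 0.5 nM R1881 stimulator.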

[12] = target: Estrogen receptor (Homo sapiens) (UniProt P03372); experiment: qHTS assay to identify small molecule antagonists of the estrogen receptor alpha (ER-alpha) signaling pathway using the BG1 cell line in the presence of 0.1 nM 17-beta-estradiol (AID 1259244); further: nearly all actives have a fitted effect of over 50% in size; further: potency means the concentration at half of the fitted maximal effect
Outline: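 After 5 days in hormone-depleted medium (charcoal-stripped serum, no phenol red), VM7Luc4E2 cells were seeded, incubated 24 h, then co-treated with compound and 0.1 nM (final) estradiol for 22 h before luminescence detection.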

[13] = qHTS assay to identify small molecule phospholipidosis (PLD) inducers (AID 1259344; active means well fitted curve in the direction sought with a large enough effect; an effect the other way counts as inactive or inconclusive)
Outline: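 HepG2 cells grown on collagen I take up LipidTOX Red while exposed to compound for 24 h; after fixation they are imaged at 20x and pit metrics are extracted.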

[14] = qHTS assay to identify small molecule HDAC inhibitors (AID 1259364); further: nearly all actives have a fitted effect of over 45% in size; further: potency means the concentration at half of the fitted maximal effect; on activity change, negative = inhibition: top concentration of the series differs between compounds
Outline: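 Homogeneous cell-based luminescent assay of endogenous class I/II HDAC activity; HCT-116 cells, 2 h compound exposure, 30 min HDAC-Glo development at RT.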

[15] = qHTS assay to identify small molecule HDAC inhibitors - cell viability counter screen (AID 1259365)
Outline: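 CellTiter-Glo luminescence (30 min, room temperature) reported viability after a 2 h compound exposure at 37 C. Cells: wild-type HCT-116, 1,500 per well, seeded the night before.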

[16] = qHTS assay to identify small molecule antagonists of the sonic hedgehog signaling (Shh) pathway - cell viability counter screen (AID 1259367); further: nearly all actives have a fitted effect of over 55% in size; further: potency means the concentration at half of the fitted maximal effect
Outline: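 After a 4 hr settling period, 3T3 Gli1-Luc cells were treated with DMSO-dissolved chemicals and conditioned medium, kept 24 hr at 37C in 5% CO2, and assayed for viability by CellTiter-Fluor fluorescence following 1 hr reagent incubation.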

[17] = qHTS assay to identify small molecule agonists of the sonic hedgehog signaling (Shh) pathway (AID 1259368; calls by dose curve;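 further: NIH/3T3-derived 3T3Gli1-Luc cells carrying a stable Gli1-driven firefly luciferase reporter; series mostly up to about 92 µM; nearly all actives have a fitted effect of over 15% in size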)
Outline: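 Steps: seed 3T3 Gli1-Luc cells, incubate 4 hr at 37 C, pin-transfer compounds in DMSO alongside a positive control, incubate 24 hr, add luciferase detection reagent, wait 30 min at room temperature, read luminescence.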

[18] = A CellTox Green Cytotoxicity Assay to monitor cytotoxicity in HepG2 cells - 0 hour (AID 1224882); further: nearly all actives have a fitted effect of over 35% in size
Outline: as §2

[19] = qHTS assay to identify small molecule agonists of the sonic hedgehog signaling (Shh) pathway - cell viability counter screen (AID 1259366); further: nearly all actives have a fitted effect of over 50% in size
Outline: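 Cytotoxicity counter screen: CellTiter-Fluor reagent added after 23 h compound exposure, then 1 h at 37C and fluorescence read. Cells were 3T3 Gli1-Luc, seeded 2,000 per well and dosed 4 h post-plating.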

[20] = target: Androgen receptor (Homo sapiens) (UniProt P10275); experiment: qHTS assay to identify small molecule antagonists of the androgen receptor (AR) signaling pathway using the MDA cell line in the presence of 0.5 nM R1881 (AID 1259243); further: nearly all actives have a fitted effect of over 50% in size; further: potency means the concentration at half of the fitted maximal effect
Outline: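 Steps: seed MDA-kb2 cells, incubate 5 hr at 37C; pin-transfer compounds in DMSO; add R1881 to 0.5 nM final; incubate 16 hr; add ONE-Glo, wait 30 min at room temperature; read luminescence.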

Sequence of Estrogen receptor (Homo sapiens) (P03372 whole entry, looked up): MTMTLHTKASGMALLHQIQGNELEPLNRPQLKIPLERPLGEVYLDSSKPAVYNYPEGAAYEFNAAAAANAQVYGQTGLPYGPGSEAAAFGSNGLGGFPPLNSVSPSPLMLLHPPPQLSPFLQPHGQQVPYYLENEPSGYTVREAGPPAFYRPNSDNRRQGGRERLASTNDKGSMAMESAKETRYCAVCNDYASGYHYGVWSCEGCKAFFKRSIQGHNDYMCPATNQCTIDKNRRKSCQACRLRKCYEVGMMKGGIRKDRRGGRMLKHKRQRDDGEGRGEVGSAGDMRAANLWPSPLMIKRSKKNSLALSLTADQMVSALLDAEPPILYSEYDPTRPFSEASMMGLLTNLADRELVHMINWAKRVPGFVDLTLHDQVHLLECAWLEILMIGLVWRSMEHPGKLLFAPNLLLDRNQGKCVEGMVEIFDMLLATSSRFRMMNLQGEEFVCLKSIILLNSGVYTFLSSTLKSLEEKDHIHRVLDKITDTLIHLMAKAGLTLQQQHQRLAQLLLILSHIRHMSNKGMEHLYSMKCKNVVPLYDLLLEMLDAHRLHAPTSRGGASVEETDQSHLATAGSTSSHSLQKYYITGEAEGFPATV
Sequence of Androgen receptor (Homo sapiens) (P10275 whole entry, looked up): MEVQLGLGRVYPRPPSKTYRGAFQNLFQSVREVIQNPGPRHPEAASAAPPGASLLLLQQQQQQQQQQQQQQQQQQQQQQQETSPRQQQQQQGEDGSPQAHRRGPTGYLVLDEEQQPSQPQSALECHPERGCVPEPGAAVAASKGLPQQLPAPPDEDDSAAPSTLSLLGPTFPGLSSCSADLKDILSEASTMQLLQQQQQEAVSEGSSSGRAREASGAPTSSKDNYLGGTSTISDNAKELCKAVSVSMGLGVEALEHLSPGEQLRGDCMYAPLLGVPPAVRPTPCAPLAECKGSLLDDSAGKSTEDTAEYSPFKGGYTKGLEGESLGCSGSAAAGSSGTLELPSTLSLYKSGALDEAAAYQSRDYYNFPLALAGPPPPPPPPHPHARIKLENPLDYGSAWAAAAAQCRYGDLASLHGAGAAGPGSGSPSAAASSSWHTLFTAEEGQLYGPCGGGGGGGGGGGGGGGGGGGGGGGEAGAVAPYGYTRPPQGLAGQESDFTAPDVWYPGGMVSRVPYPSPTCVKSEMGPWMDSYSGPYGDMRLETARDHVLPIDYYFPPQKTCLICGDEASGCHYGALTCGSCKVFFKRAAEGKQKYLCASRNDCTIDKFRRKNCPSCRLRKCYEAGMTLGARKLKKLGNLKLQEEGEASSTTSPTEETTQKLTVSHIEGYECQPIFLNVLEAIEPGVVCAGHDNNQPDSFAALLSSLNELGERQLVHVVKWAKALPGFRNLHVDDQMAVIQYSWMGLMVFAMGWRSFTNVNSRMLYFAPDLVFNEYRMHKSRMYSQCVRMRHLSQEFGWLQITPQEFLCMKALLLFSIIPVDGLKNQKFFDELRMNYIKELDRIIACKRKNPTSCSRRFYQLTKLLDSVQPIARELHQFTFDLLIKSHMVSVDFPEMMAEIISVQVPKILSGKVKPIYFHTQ

## CC(C)C1=CC2=CC[C@@H]3[C@](C)(CCC[C@@]3(C)C(=O)O)[C@H]2CC1
[1]
  Potency: inactive
[2]
  Potency: inactive
[3]
  Potency: inactive
[4]
  outcome: inactive
[5]
  Potency: inactive
[6]
  Potency: inactive
[7]
  Potency: inactive
[8]
  Potency: inactive
[9]
  Potency: inactive
[10]
  Potency: inactive
[11]
  outcome: inactive
[12]
  Potency: inactive
[13]
  outcome: inactive
[14]
  Potency: inactive
[15]
  outcome: inactive
[16]
  Potency: inactive
[17]
  Potency: inactive

## CN(CCCN1c2ccccc2CCc2ccccc21)CC(=O)c1ccc(Cl)cc1
[1]
  Potency: inactive
[18]
  Potency: inactive
[3]
  Potency: inactive
[4]
  outcome: inactive
[5]
  Potency: inactive
[6]
  Potency: inactive
[7]
  Potency: inactive
[8]
  Potency: inactive
[9]
  Potency: inactive
[10]
  Potency: inactive
[11]
  outcome: inactive
[12]
  Potency: inactive
[14]
  Potency: inactive
[15]
  outcome: inactive
[19]
  Potency: inactive
[17]
  Potency: inactive

## COc1cc2c(cc1N)oc1ccccc12
[1]
  Potency: inactive
[2]
  Potency: inactive
[3]
  Potency: inactive
[4]
  outcome: inactive
[7]
  Potency: inactive
[8]
  Potency: inactive
[9]
  Potency: inactive
[10]
  Potency: inactive
[11]
  outcome: inactive
[15]
  outcome: inactive
[16]
  Potency: 62.4 µM (active)

## CC(C)=CCC[C@](C)(O)[C@@H]1CC=C(C)CC1
[18]
  Potency: inactive
[2]
  Potency: 43.6 µM (active)
[3]
  Potency: inactive
[4]
  outcome: inactive
[5]
  Potency: inactive
[6]
  Potency: inactive
[8]
  Potency: inactive
[10]
  Potency: inactive
[11]
  outcome: inactive
[14]
  Potency: inactive
[15]
  outcome: inactive
[19]
  Potency: inactive
[16]
  Potency: inactive
[17]
  Potency: inactive

## CCCCCOc1ccc(C2SC(=O)NC2=O)cc1OCC (stereo not given)
[1]
  Potency: inactive
[3]
  Potency: inactive
[4]
  outcome: inactive
[5]
  Potency: inactive
[6]
  Potency: inactive
[8]
  Potency: inactive
[10]
  Potency: inactive
[11]
  outcome: inactive
[20]
  Potency: inactive
[12]
  Potency: inactive
[13]
  outcome: inactive
[14]
  Potency: inactive
[15]
  outcome: inactive
[19]
  Potency: inactive
[17]
  Potency: inactive

## CC1=NN(c2cc(Cl)c(S(=O)(=O)O)cc2Cl)C(=O)C1N=Nc1ccc(S(=O)(=O)O)cc1 (stereo not given)
[1]
  Potency: inactive
[3]
  Potency: inactive
[4]
  outcome: inactive
[5]
  Potency: inactive
[6]
  Potency: inactive
[7]
  Potency: inactive
[9]
  Potency: inactive
[14]
  Potency: 27.3 µM (active)
[15]
  outcome: inactive
[17]
  Potency: inactive

## CC1=C2[C@H](/C=C(\C)C(=O)O)CC[C@@H](C)[C@H]2CC1
[18]
  Potency: inactive
[2]
  Potency: inactive
[4]
  outcome: inactive
[5]
  Potency: 36 µM (active)
[6]
  Potency: 25.5 µM (active)
[8]
  Potency: inactive
[9]
  Potency: inactive
[10]
  Potency: inactive
[11]
  outcome: inactive
[20]
  Potency: 31.8 µM (active)
[12]
  Potency: 63.4 µM (active)
[14]
  Potency: inactive
[15]
  outcome: inactive
[17]
  Potency: inactive

## COc1cc(Cl)ccc1Cl
[18]
  Potency: inactive
[2]
  Potency: inactive
[3]
  Potency: inactive
[4]
  outcome: inactive
[6]
  Potency: inactive
[7]
  Potency: inactive
[8]
  Potency: inactive
[9]
  Potency: inactive
[10]
  Potency: inactive
[11]
  outcome: inactive
[14]
  Potency: inactive
[15]
  outcome: inactive
[19]
  Potency: inactive
[16]
  Potency: inactive
[17]
  Potency: inactive

## CCCc1c2oc(C(=O)O)cc(=O)c2cc2c(=O)cc(C(=O)O)n(CC)c12
[18]
  Potency: inactive
[2]
  Potency: inactive
[4]
  outcome: inactive
[5]
  Potency: inactive
[6]
  Potency: inactive
[8]
  Potency: inactive
[9]
  Potency: inactive
[11]
  outcome: inactive
[12]
  Potency: inactive
[14]
  Potency: inactive
[15]
  outcome: inactive
[19]
  Potency: inactive
[16]
  Potency: inactive
[17]
  Potency: inactive

## O=C(O)CN(CCN(CC(=O)O)CC(=O)O)CCN(CC(=O)O)CC(=O)O
[1]
  cytotoxicity increase: 18.1% [at 15.8 µM]
[2]
  cytotoxicity increase: 22% [at 15.8 µM]
[3]
  cytotoxicity increase: 18.1% [at 15.8 µM]
[4]
  activity change, negative = cytotoxic: -0.409% [at 15.8 µM]
[7]
  activity change: 12.4% [at 15.8 µM, active compounds read high]
[8]
  activity change, negative = cytotoxicity: -4.51% [at 15.8 µM]
[9]
  cytotoxicity increase: 26.9% [at 15.8 µM]
[10]
  activity change, negative = cytotoxicity: -1.86% [at 19 µM]
[11]
  viability change, negative = cytotoxic: 3.41% [at 19 µM]
[13]
  outcome: inactive
[14]
  activity change, negative = inhibition: 3.25% [at 19 µM]
[15]
  activity change, negative = cytotoxicity: 3.61% [at 19 µM]
[19]
  viability change, negative = cytotoxic: -18.4% [at 19 µM]
[17]
  activity change: 0.166% [at 18.9 µM, active compounds read high]

— PubChem BioAssay (Tox21)
